Experimental data as given in PubChem BioAssay (NCATS).
Several values for one entry are separate records, joined by “and”; a condition that tells them apart may be missing. Equal entries are not always repeated. Records with an inconclusive call do not appear. A number with no mark means an inactive call. Activity calls are given as the source filed them. Calls come from the whole dose curve; as a rule, active = well fitted inhibition curve with a large enough effect; inconclusive = small, poorly fitted or top-dose-only effect; inactive = flat fitted curve, though single readings scatter.
% is set by controls: 0 for no effect and ±100 for the full control effect; potency is the fitted concentration of half-maximal effect.

Each compound was assayed on CRL-7250 (assay: Cytotoxic Profiling of Annotated Libraries Using Quantitative High-Throughput Screening (AID 1296008; note: nearly all actives have a fitted effect of over 60% in size)). Conditions: Five cell lines viability, CellTiter-Glo ATP luminescence, 48-72 h; max response: hits give low values.
Outline: (§1)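 Cytotoxicity was measured as CellTiter-Glo ATP luminescence, read after 10 min at room temperature. Compound treatment of the cells lasted 48 or 72 hr at 37 degrees Celsius in a qHTS format.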
Cn1cnc(-c2cc3nccc(Oc4ccc(NC(=S)NC(=O)Cc5ccccc5)cc4F)c3s2)c1 was tested, and the Potency was 26.4 µM (active).
With COc1c(C)c2c(c(O)c1CC=C(C)CCC(=O)OCCN1CCOCC1)C(=O)OC2 the Potency was 3.32 µM (active).
In the case of COc1c(C)cnc(Cn2cnc3c(Cl)nc(N)nc32)c1C, the Potency is reported as 0.935 µM (active).
With Cc1cnc(CNC(=O)c2c(=O)c3ccc(N4CCCN(C)CC4)nc3n3c2sc2ccccc23)cn1 the max response was -36.5% and -21.3%.
C[C@H]1O[C@@H](n2cc(F)c(=O)[nH]c2=O)[C@H](O)[C@H]1O showed a max response of -14.8%.

The compounds below were run on HEK293 in the same assay as above. Conditions: Five cell lines viability, CellTiter-Glo ATP luminescence, 48-72 h; max response: hits give low values.
Outline: as §1
In the case of COc1ccc(-c2cc3nccn3c(Nc3ncccc3C(N)=O)n2)cc1OC, the Potency is reported as 1.48 µM (active) and 5.8 µM (active).
In the case of CN1CC(=O)NC1=NC(=O)Nc1cccc(Cl)c1, the max response is reported as -3.54%.
With Nc1nc(Cl)nc2c1ncn2[C@@H]1O[C@H](CO)[C@@H](O)[C@H]1F the Potency was 0.469 µM (active).
O=C1NC(=O)C(=Cc2ccc(-c3ccc(F)cc3O)o2)S1 showed a max response of -12.7%.
For Cc1ccc(C(=O)N(CCCN)[C@@H](c2oc3cc(Cl)ccc3c(=O)c2Cc2ccccc2)C(C)C)cc1, the Potency was 0.0662 µM (active).
For COC(=O)Nc1ccc(-c2nc(N3CCOCC3)c3cnn(C4CCN(C(=O)OC)CC4)c3n2)cc1, the Potency was 1.66 µM (active).
C[C@@H](N)c1ccc(C(=O)Nc2ccnc3[nH]ccc23)cc1 was tested, and the Potency was 23.1 µM (active).
For Cc1cc(OCCCS(C)(=O)=O)cc(C)c1-c1cccc(COc2ccc3c(c2)OC[C@H]3CC(=O)O)c1, the Potency was 20.9 µM (active).
For O=C(CCCN1CCN(c2ccc(F)cc2)CC1)NC1c2ccccc2CSc2ccccc21 (configuration not stated), the Potency was 3.72 µM (active).
Cc1ccc(C(=O)N(CCCN)[C@@H](c2nc3cc(Cl)ccc3c(=O)n2Cc2ccccc2)C(C)C)cc1 gave a max response of -91.6%.
With CCCCCCCCCCCCCC(=O)N[C@H](CO)[C@H](O)c1ccc([N+](=O)[O-])cc1 the Potency was 5.26 µM (active).
CCC(C)SSc1ncc[nH]1 (configuration not stated) was tested, and the Potency was 13.2 µM (active).
For Cc1ccc(NC(=O)c2ccc(CN3CCN(C)CC3)cc2)cc1Nc1nc(-c2cccnc2)cs1, the Potency was 8.33 µM (active).
In the case of CN(C(Cc1ccc(OS(=O)(=O)c2cccc3cnccc23)cc1)C(=O)N1CCN(c2ccccc2)CC1)S(=O)(=O)c1cccc2cnccc12 (configuration not stated), the Potency is reported as 5.26 µM (active).
For O=C(c1ccc(F)c(F)c1Nc1ccc(I)cc1F)N1CC(O)([C@H]2CCCCN2)C1, the Potency was 26.4 µM (active).
Cc1cccc(Nc2nc(N[C@@H]3CCCC[C@H]3N)ncc2C(N)=O)c1 was tested, and the Potency was 14.8 µM (active).
With COc1cc2nccc(Oc3ccc(NC(=O)Nc4cc(C)on4)c(Cl)c3)c2cc1OC the Potency was 13.2 µM (active).
For Cc1cc(-c2ncc(CC(=O)Nc3ccc(-c4cnccn4)cn3)cc2C)ccn1, the Potency was 9.35 µM (active) and 8.2 µM (active).
In the case of CC[C@H](CC#N)OC(=O)N[C@@H](C)c1cccc(NC(=O)Nc2ccc(-c3cnco3)c(OC)c2)c1, the Potency is reported as 0.418 µM (active).
In the case of CCC(=O)N1CCN(c2ccc(-n3c(=O)ccc4cnc5ccc(-c6cnc7ccccc7c6)cc5c43)cc2C(F)(F)F)CC1, the Potency is reported as 14.8 nM (active) and 53.1 nM (active).
CC(O)=C(C#N)C(=O)Nc1ccc(C(F)(F)F)cc1 was tested, and the Potency was 11.8 µM (active).
For CCNC(=O)c1noc(-c2cc(C(C)C)c(O)cc2O)c1-c1ccc(CN2CCOCC2)cc1, the Potency was 46.9 nM (active) and 9.2 nM (active).
Compound O=C(c1ccc(C=Cc2n[nH]c3ccccc23)cc1)N1CCNCC1 has a max response of -9.22%.
Cn1cc(-c2ccc3nnc(Sc4ccc5ncccc5c4)n3n2)cn1 was tested, and the outcome was “inactive”.
For CN(C)CCN(C)C(=O)c1ccc(NC(=O)Nc2ccc(-c3nc(N4CCOCC4)c4ccn(CC(F)(F)F)c4n3)cc2)cc1, the max response was -108%.
CC(C)n1c(C=C[C@H](O)C[C@H](O)CC(=O)O)c(-c2ccc(F)cc2)c2ccccc21 was tested, and the Potency was 14.8 µM (active).
For Fc1ccc(CNc2ncnc3ccc(F)cc23)cc1, the Potency was 6.51 µM (active).
For Cn1cnc(-c2cc3nccc(Oc4ccc(NC(=S)NC(=O)Cc5ccccc5)cc4F)c3s2)c1, the Potency was 23.5 µM (active).
For COc1c(C)c2c(c(O)c1CC=C(C)CCC(=O)OCCN1CCOCC1)C(=O)OC2, the Potency was 3.72 µM (active).
COc1c(C)cnc(Cn2cnc3c(Cl)nc(N)nc32)c1C was tested, and the Potency was 0.132 µM (active).
For Cc1cnc(CNC(=O)c2c(=O)c3ccc(N4CCCN(C)CC4)nc3n3c2sc2ccccc23)cn1, the Potency was 0.0512 µM (active).
C[C@H]1O[C@@H](n2cc(F)c(=O)[nH]c2=O)[C@H](O)[C@H]1O was tested, and the Potency was 13.2 µM (active).
